Assay outcomes from PubChem.
BoNT-A LC inh2 = BoNT/A light chain protease inhibitors, primary screen, biochemical, flow cytometry, MLPCN library | actives 0.17% (n = 360,000) | Botulinum neurotoxin type A light chain protease (Clostridium botulinum A str. ATCC 3502) | inhibition, % at 10 µM | multiplex microsphere protease substrate cleavage | AID 588499, 2011; in the data active = inhibition above about 30%; note: plate controls were buffer without enzyme for full effect and enzyme alone for no effect
MazEF act = activators of E. coli MazEF toxin-antitoxin RNase, primary screen, biochemical, fluorescence, uHTS | activation, % at 20 µM | actives 0.32% (n = 350,000) | AID 504720, 2011 | FAM/BHQ RNA-DNA oligo cleavage fluorescence, 5 h | Endoribonuclease toxin MazF (Escherichia coli (strain K12)), P0AE70; in the data active = activation above about 50%
Anthrax LF inh2 = Bacillus anthracis LF protease inhibitors, primary screen, biochemical, multiplex microsphere, MLPCN library; Lethal factor (Bacillus anthracis), P15917; multiplex microsphere protease cleavage assay; inhibition, % at 10 µM; actives 0.12% (n = 360,000); AID 588501, 2011; in the data active = inhibition above about 30%; note: plate controls were buffer without enzyme for full effect and enzyme alone for no effect
Vc quorum ag = inducers of Vibrio cholerae quorum light production without autoinducers, primary screen, BH1578 luxS cqsA deficient, single point | V. cholerae BH1578 lux reporter, luminescence, 6 h | AID 588436, 2011 | activation, % at 18.7 µM | actives 0.16% (n = 350,000); in the data active = activation mostly above about 9.7%, no sharp cut-off
BoNT F protease = BoNT/F light chain protease inhibitors, primary screen, biochemical, flow cytometry, MLPCN library; inhibition, % at 10 µM; Multiplex microsphere protease cleavage assay; actives 0.22% (n = 360,000); Botulinum neurotoxin type F light chain protease (Clostridium botulinum); in the data active = inhibition above about 35%, passing the limit was not always enough; note: plate controls were buffer without enzyme for full effect and enzyme alone for no effect
Bead autofluor = compound fluorescence in toxin protease inhibitor counterscreen; actives 3.1% (n = 360,000); fluorescence intensity (no concentration beside the values); AID 624483; compound autofluorescence counterscreen, microsphere flow cytometry; stronger effect = higher value; in the data active = fluorescence intensity above about 16000
BoNT-A LC CP2 = BoNT/A light chain protease inhibitors, confirmation, biochemical, flow cytometry, cherry pick 2 | shares compounds with BoNT-A LC inh2 | multiplex microsphere protease cleavage assay | inhibition, % at 10 µM | actives 10% (n = 150) | AID 602325, 2012; in the data active = inhibition above about 24%
LF protease CP2 = Bacillus anthracis LF protease inhibitors, confirmation, biochemical, multiplex microsphere; multiplex microsphere protease cleavage assay; actives 7% (n = 150); shares compounds with BoNT-A LC inh2; inhibition, % at 10 µM
BoNTF LC inh 2 = BoNT/F light chain protease inhibitors, confirmation, biochemical, flow cytometry, cherry pick 2; shares compounds with BoNT-A LC inh2; multiplex microsphere protease cleavage assay; inhibition, % at 10 µM; actives 7% (n = 150)
The depositor's hits bear a star. The list is not random: actives were taken first. Their share in the collection is about 3.9%. Cut-off read from the data, not from the text of the source, unless noted: active = inhibition above about 25%; inactive = the rest.

`O=C(c1cccn2c(=O)c3ccc(Cl)cc3nc12)N1CCC2(CC1)OCCO2` gave BoNT-A LC inh2 0, MazEF act 4, Anthrax LF inh2 -4, Vc quorum ag 0, BoNT F protease 0 and Bead autofluor 10756.
For COc1cc(CC(=O)OCC(=O)c2c[nH]c3ccccc23)cc(OC)c1OC the results were BoNT-A LC inh2 50*, MazEF act 0, Anthrax LF inh2 25, Vc quorum ag -2, BoNT F protease -13, Bead autofluor 10228, BoNT-A LC CP2 15, LF protease CP2 16 and BoNTF LC inh 2 -1.
`Cc1[nH]c2ccccc2c1C(=O)COC(=O)c1ccccc1O` gave BoNT-A LC inh2 -1, MazEF act 12, Anthrax LF inh2 0, Vc quorum ag inactive, BoNT F protease -2, Bead autofluor 3305, BoNT-A LC CP2 5, LF protease CP2 4 and BoNTF LC inh 2 16.
CN1CCN(Cc2nc3c(c(=O)[nH]c(=O)n3C)n2CCc2ccccc2)CC1 was read as BoNT-A LC inh2 0, MazEF act 2, Anthrax LF inh2 -6, Vc quorum ag 0, BoNT F protease -9 and Bead autofluor 5776.
For COc1ccc(CC(=O)OCC(=O)c2c[nH]c3ccccc23)cc1 the results were BoNT-A LC inh2 53*, MazEF act 3, Anthrax LF inh2 24, Vc quorum ag inactive, BoNT F protease -8, Bead autofluor 9727, BoNT-A LC CP2 14, LF protease CP2 12 and BoNTF LC inh 2 -4.
Screening Cc1ccccc1OCC(=O)OCC(=O)c1c[nH]c2ccccc12 returned BoNT-A LC inh2 1, MazEF act 9, Anthrax LF inh2 -4, Vc quorum ag inactive, BoNT F protease 0, Bead autofluor 8924, BoNT-A LC CP2 3, LF protease CP2 1 and BoNTF LC inh 2 10.
Screening Cc1cc(Cl)ccc1OCC(=O)OCC(=O)Nc1ccc(Cl)cn1 returned BoNT-A LC inh2 0, MazEF act -6, Anthrax LF inh2 -8, Vc quorum ag -6, BoNT F protease -2 and Bead autofluor 2962.
For CCOc1ccc(NC(=O)CN(C)C(=O)c2ccc3c(c2)S(=O)(=O)N=C2CCCCCN23)cc1OCC the results were BoNT-A LC inh2 94*, MazEF act 7, Anthrax LF inh2 110*, Vc quorum ag 1, BoNT F protease 87*, Bead autofluor 5175, BoNT-A LC CP2 2, LF protease CP2 0 and BoNTF LC inh 2 1.
For CCCCNC(=O)NNC(=O)c1cc(C)on1 the results were BoNT-A LC inh2 inconclusive, MazEF act 11, Anthrax LF inh2 -8, Vc quorum ag inactive, BoNT F protease inconclusive and Bead autofluor 4786.
COC(=O)c1c(C(=O)OC)c2c(-c3ccccc3)cc3cccc1n32 was read as BoNT-A LC inh2 37*, MazEF act -10, Anthrax LF inh2 37*, Vc quorum ag inactive, BoNT F protease 19, Bead autofluor 4190, BoNT-A LC CP2 8, LF protease CP2 3 and BoNTF LC inh 2 -6.
For C=C1c2cc3c(cc2NC(=S)N1Cc1ccccc1)OCO3 the results were BoNT-A LC inh2 2, MazEF act 2, Anthrax LF inh2 3, Vc quorum ag inactive, BoNT F protease inconclusive and Bead autofluor 3067.
